A selection: hits, their analogues and other compounds. The true share with any hit is near 19%.
Pf growth 48h = Primary qHTS for delayed death inhibitors of the malarial parasite plastid, 48 hour incubation; P. falciparum luciferase growth in erythrocytes, 48 h; Potency, µM (titrated, usually from 28.7 µM), usual class: inhibitors; hit rate 5.9% among 310,000
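Erythrocytes infected with P. falciparum carrying an integrated firefly luciferase reporter (2% hematocrit, 0.1% parasitemia final) were exposed to compounds in RPMI 1640 with 0.5% Albumax at 37 C, 5% CO2. Growth inhibition was scored as reduced luminescence.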
LASV entry inh = qHTS for Inhibitors of binding or entry into cells for Lassa Virus | Lassa virus pseudotype entry inhibition, cell reporter | Potency, µM (doses to about 37.9 µM), usual class: inhibitors | hit rate 1.2% among 300,000 | AID 540256, 2011; calls by dose curve; tested in HEK293 cells; note: nearly all actives have a fitted effect of over 50% in size
CHX counter = Cycloheximide Counterscreen for Small Molecule Inhibitors of Shiga Toxin | cell reporter, cycloheximide protein synthesis inhibition counterscreen | max response, % | hit rate 12% among 300,000 | AID 2314, 2010; in the data active = max response mostly above about 13%, no sharp cut-off; inactive = mostly below about 14%; note: read at 38.3 µM for the half of the compounds with a filed dose
MARV entry inh = qHTS for inhibitors of binding or entry into cells for Marburg Virus. Marburg virus pseudotyped entry inhibition, cell reporter. Potency, µM (series often up to 37.8 µM), actives largely listed as inhibitors. hit rate 1.8% among 300,000. AID 540276, 2011; calls by dose curve; tested in HEK293 cells
Pf growth 96h = Primary qHTS for delayed death inhibitors of the malarial parasite plastid, 96 hour incubation. hit rate 6.9% among 320,000. Potency, µM (top dose mostly 28.7 µM), usual class: inhibitors. AID 504834, 2011. P. falciparum luciferase reporter growth, 96 h
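Luminescence readout: decreased luciferase signal marks inhibited growth of reporter-expressing P. falciparum in infected red cells (2% hematocrit, 0.05% parasitemia final), exposed to compound two generations (96 h, 37 C, 5% CO2).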
Shiga inhibitor = A qHTS for Small Molecule Inhibitors of Shiga Toxin. hit rate 9.2% among 290,000. Vero cells, Shiga toxin protein synthesis inhibition reporter. inhibition, % at 38.7 µM. AID 2315, 2010; in the data active = inhibition mostly above about 28%, no sharp cut-off; inactive = mostly below about 43%
Large screens that a line does not name were inactive. Unless noted, calls come from the whole dose curve; as a rule, active = well fitted inhibition curve with a large enough effect; inconclusive = small, poorly fitted or top-dose-only effect, or another doubt; inactive = no such curve, though single readings can be large or run the other way.

COc1ccc(C(=O)COc2ccccc2C(N)=O)cc1	none
CCOc1ccc2nc(C)cc(Nc3ccc4c(c3)OCCO4)c2c1	Pf growth 48h inconclusive, LASV entry inh inconclusive, MARV entry inh inconclusive, Pf growth 96h 2.62µM
O=C(O)CCC(=O)N1N=C(c2ccc(Br)cc2)CC1c1cccc(Br)c1 (stereo not given)	Pf growth 48h 6.57µM
CCOC(=O)c1c(C)[nH]c(C)c1C(=O)CSc1nc2ccccc2c(=O)n1-c1ccc(Cl)cc1	Pf growth 48h inconclusive, LASV entry inh inconclusive, MARV entry inh inconclusive, Pf growth 96h 9.28µM
CCC1CCCCN1Cc1nc2c(c(=O)n(C)c(=O)n2C)n1CCCc1ccccc1 (stereo not given)	Pf growth 48h inconclusive, Pf growth 96h inconclusive (no result: LASV entry inh, MARV entry inh)
O=C(Cc1ccccc1)Nc1ccc2oc(=O)ccc2c1	LASV entry inh inconclusive, CHX counter 13
CC(O)CNc1ccc(-c2n[nH]c(=O)c3ccccc23)cc1[N+](=O)[O-] (stereo not given)	CHX counter 22
O=C(Nc1ccc(N2CCCC2)cc1)c1ccccc1[N+](=O)[O-]	CHX counter 19 (no result: LASV entry inh, MARV entry inh)
COC(=O)c1cc(C#N)c(SCc2ccccc2)nc1C	LASV entry inh inconclusive (no result: Pf growth 96h)
COc1ccc(S(=O)(=O)N2CCN(C(=O)c3cc(-c4ccc(C)cc4)n[nH]3)CC2)cc1	Pf growth 48h inconclusive (no result: LASV entry inh, MARV entry inh)
CC1=CC(C)C2(COC(=O)Nc3ccccc3)COC(C)C1C2C (stereo not given)	Pf growth 48h inconclusive, LASV entry inh inconclusive, CHX counter 13, Pf growth 96h inconclusive
Cc1cc(C)n(Cc2cccc(C(=O)N/N=C/c3cccnc3)c2)n1	CHX counter 10.0 (no result: LASV entry inh, MARV entry inh)
O=C(C[n+]1ccc2ccccc2c1)c1ccccc1	Pf growth 48h inconclusive, LASV entry inh inconclusive, CHX counter 20.4, MARV entry inh inconclusive, Pf growth 96h 9.28µM
OCCCNc1nc(-c2ccccc2)c2cc(Br)ccc2n1	MARV entry inh inconclusive, Pf growth 96h 1.7µM
Cc1cccc(N2CCN(C(=O)c3cc(S(=O)(=O)N4CCOCC4)cn3C)CC2)c1C	Pf growth 48h inconclusive, Pf growth 96h inconclusive (no result: LASV entry inh, MARV entry inh)
CCn1c(=N)n(CC(=O)OC)c2ccccc21	none (no result: Pf growth 48h)
O=C(c1cc(-c2cccc(O)c2)on1)N1CCCCC1	CHX counter 35.1, Pf growth 96h inconclusive, Shiga inhibitor 36.8 (no result: LASV entry inh, MARV entry inh)
COc1ccccc1N(C(C)=O)c1nc(C)cc(C)c1C#N	Pf growth 96h 9.28µM
NCCCCCc1nnc(SCc2ccc(Cl)cc2Cl)o1	none
CO[C@H]1C[C@@H]2CC[C@@H](C)[C@@](O)(O2)C(=O)C(=O)N2CCCC[C@H]2C(=O)O[C@H]([C@H](C)C[C@@H]2CC[C@@H](O)[C@H](OC)C2)CC(=O)[C@H](C)C=C(C)[C@@H](O)[C@@H](OC)C(=O)[C@H](C)C[C@H](C)C=CC=CC=C1C	Pf growth 48h 5.2µM, Pf growth 96h 0.93µM (no result: LASV entry inh)
Cc1c(OCC(=O)NCCCN2CCCC2=O)ccc2c3c(c(=O)oc12)CCCC3	Pf growth 48h inconclusive, Pf growth 96h 19µM (no result: LASV entry inh, MARV entry inh)
CC(=O)Oc1ccc2oc(/C=C/N(C)C)c([N+](=O)[O-])c2c1	Pf growth 96h inconclusive (no result: Pf growth 48h)
O=C(O)/C(=N/NC(=O)c1ccc(Cl)cc1)c1ccccc1	CHX counter 23 (no result: LASV entry inh, MARV entry inh)
COc1ccc(C2OCC(C)(C)CO2)cc1OC	none (no result: Pf growth 48h, CHX counter, Pf growth 96h, Shiga inhibitor)
CC(=O)Nc1sc(N/N=C/c2ccc(N(C)C)cc2)nc1-c1ccc(C)cc1	Pf growth 48h 2.1µM, CHX counter 25, Pf growth 96h 4.7µM, Shiga inhibitor 58 (no result: LASV entry inh, MARV entry inh)
COc1ccc(CN2CC3CC(C2)c2cccc(=O)n2C3)cc1OC (stereo not given)	Pf growth 96h inconclusive
O=C(NCc1ccccc1)c1onc(CS(=O)(=O)c2ccc(Cl)cc2)c1C(=O)NCc1ccccc1	none (no result: LASV entry inh, CHX counter, MARV entry inh, Shiga inhibitor)
Cc1ccc(C(=O)N2CCN(Cc3ccc4c(c3)OCO4)CC2)o1	none
CCCSc1nc(C)c(C(C)=O)cc1C#N	none (no result: Pf growth 96h)
O=C1CC(/C=C/c2ccncc2)=Nc2ccccc2N1	CHX counter 30.5, MARV entry inh inconclusive, Pf growth 96h inconclusive
COc1ccc(C(=O)N/N=C/c2cccnc2)cc1	CHX counter 29.3, Shiga inhibitor 54.5 (no result: Pf growth 48h, LASV entry inh, MARV entry inh)
O=C(O)CCN1C(=O)/C(=C\c2cccc(OCC(=O)Nc3ccc(Cl)cc3)c2)SC1=S	none (no result: LASV entry inh, MARV entry inh)
CCNC(=O)CCC(=O)Nc1cc(Cl)ccc1C	none (no result: Pf growth 96h)
COc1cccc(C(=O)C2CCCN(Cc3ccccn3)C2)c1 (stereo not given)	Pf growth 48h inconclusive
O=C(CSc1nnc(COc2ccc(F)cc2)o1)N1c2ccccc2CCc2ccccc21	Pf growth 48h 4.15µM, Pf growth 96h inconclusive
CCOC(=O)CSc1nc2cc(C(=O)N3CCC(C(N)=O)CC3)ccc2c(=O)n1C1CCCCC1	Pf growth 48h inconclusive, MARV entry inh inconclusive
CCOc1ccc(C2C(C(=O)Nc3ccccc3)=C(C)N=c3s/c(=C/c4cccc(OCC(=O)O)c4)c(=O)n32)cc1 (stereo not given)	Pf growth 48h 0.465µM, Pf growth 96h inconclusive
Cc1[nH]c2ccccc2c1C(c1ccccn1)c1c(C)[nH]c2ccccc12	Pf growth 48h 9.3µM (no result: Pf growth 96h)
O=C(Nc1ccc(-c2cn3cccnc3n2)cc1)c1cc(Br)ccc1Cl	none (no result: Pf growth 48h, CHX counter, Pf growth 96h, Shiga inhibitor)
COCCN(Cc1ccccc1)C(=O)c1cccc(S(=O)(=O)N2CCCc3ccccc32)c1	Pf growth 48h inconclusive (no result: LASV entry inh, CHX counter, MARV entry inh, Shiga inhibitor)
CN1CCN(c2ccc([N+](=O)[O-])c3no[n+]([O-])c23)CC1	Pf growth 48h inconclusive, LASV entry inh 0.316µM, MARV entry inh 0.562µM, Pf growth 96h inconclusive
NC(=O)C1CCN(c2oc(-c3ccccc3)nc2S(=O)(=O)c2ccc(Br)cc2)CC1	Pf growth 48h inconclusive, Pf growth 96h inconclusive
c1ccc(C(c2nnnn2Cc2ccco2)N2CCN(C3CCCC3)CC2)cc1 (stereo not given)	Pf growth 96h inconclusive
CN1C/C(=C/c2cccnc2)C(=O)/C(=C/c2cccnc2)C1	Pf growth 48h inconclusive, LASV entry inh inconclusive, CHX counter 24.8, MARV entry inh 1.78µM, Pf growth 96h inconclusive
Clc1ccc(OCCCn2ccnc2)c(Br)c1	Pf growth 48h inconclusive
Cn1nccc1C(=O)N/N=C/c1cccnc1	CHX counter 33.3, Shiga inhibitor 58.9 (no result: LASV entry inh, MARV entry inh)
CCOC(=O)Cc1nnc(NC(=O)C23CC4CC(CC(C4)C2)C3)s1	Pf growth 48h 13.1µM, Pf growth 96h inconclusive
CC1CC(C)CN(CCCNC(=O)c2ccc(N3CCCC3=O)cc2)C1 (stereo not given)	Pf growth 96h inconclusive (no result: LASV entry inh, MARV entry inh)
Cc1c(C(=O)N(CCO)Cc2ccccc2)oc2c(F)cccc12	CHX counter 35.2, Pf growth 96h inconclusive, Shiga inhibitor 32.3 (no result: LASV entry inh, MARV entry inh)
Oc1ccc(N2CCN(c3ccnc4cc(Cl)ccc34)CC2)cc1	Pf growth 48h 3.3µM, MARV entry inh inconclusive, Pf growth 96h 2.3µM
Cc1ccc(OCCSc2nc3ccccc3n2CC(=O)O)cc1C	Pf growth 96h 12µM (no result: LASV entry inh, MARV entry inh)
Cc1ccc(C(=O)N2CCN(Cc3ccc4c(c3)OCO4)CC2)cc1S(=O)(=O)N1CCOCC1	Pf growth 48h inconclusive, Pf growth 96h 10.4µM (no result: LASV entry inh, MARV entry inh)
COc1ccc(OCCCc2c(C)n[nH]c2C)cc1	Pf growth 96h 9.3µM (no result: Pf growth 48h)
Cc1cc(C(=O)Nc2ccc(F)cc2F)on1	CHX counter 15 (no result: LASV entry inh, MARV entry inh)
CCn1c(=O)c(C(=O)NCCc2ccc(OC)c(OC)c2)c(O)c2ccccc21	Pf growth 48h inconclusive, Pf growth 96h 10.4µM (no result: LASV entry inh, MARV entry inh)
O=C(Nc1cccc(NC(=O)c2ccccc2Cl)c1)c1ccc(F)cc1	none (no result: LASV entry inh, MARV entry inh)
CC(C)(C)OC(=O)N1CCC(c2cc(=O)n3[nH]cc(C(=O)NC4CCCC4)c3n2)CC1	Pf growth 96h inconclusive (no result: Pf growth 48h, LASV entry inh, MARV entry inh)
COc1ccc(NC(=O)c2cc3c(=O)n(C)c4ccccc4c3n2C)cc1Cl	none
COc1ccc(N2CCN(C(=O)Cc3noc4ccc(C)cc34)CC2)cc1	none (no result: Pf growth 48h, CHX counter, MARV entry inh, Pf growth 96h, Shiga inhibitor)

Compound activity as filed in PubChem.
